The source made the active and inactive calls. Rule for the calls: active = hit-call score of the fitted dose curve at least 0.9, where 1 is the maximum; inactive = score below 0.9.
Experiments:
[1] = read-out: Forkhead box O3 (FOXO3), FOXO3 (gene 2309); assay: LTEA_HepaRG_FOXO3: Life Technologies and Expression Analysis (LTEA) Assay for Forkhead box O3 (FOXO3) using HepaRG (AID 2283459); settings: mRNA level, 48 h; actives raise or lower the signal
Summary of the method: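 FOXO3 transcript measured by qRT-PCR (normalized to ACTB, GAPDH, POLR2A) after 48 h exposure of HepaRG cells in serum-free induction medium. Duplicates, eight half-log concentrations up to 100 uM, 0.5% DMSO; gain or loss fitted against DMSO.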

[2] = read-out: ABC Transporter (ABCB1), ABCB1 (gene 5243); assay: LTEA_HepaRG_ABCB1: Life Technologies and Expression Analysis (LTEA) Assay for ABC Transporter (ABCB1) using HepaRG (AID 2283460); settings: mRNA level, 48 h; actives raise or lower the signal
Summary of the method: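 ABCB1 transcript level measured by TaqMan qRT-PCR against three housekeeping genes after 48 h chemical exposure of differentiated HepaRG cells. Top concentration 100 uM, half-log steps, eight points, 0.5% DMSO vehicle; bidirectional fit relative to DMSO.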

[3] = read-out: growth arrest and DNA damage 45 (GADD45B), GADD45B (gene 4616); assay: LTEA_HepaRG_GADD45B: Life Technologies and Expression Analysis (LTEA) Assay for growth arrest and DNA damage 45 (GADD45B) using HepaRG (AID 2283461); settings: mRNA level, 48 h; actives raise or lower the signal
Summary of the method: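 Transcript level quantified by Fluidigm TaqMan qRT-PCR with three housekeeping genes for normalization, analyzed for up- or down-regulation against 0.5% DMSO. HepaRG cultures dosed 48 h at eight half-log concentrations up to 100 uM, duplicates.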

[4] = read-out: ABC Transporter (ABCB11), ABCB11 (gene 8647); assay: LTEA_HepaRG_ABCB11: Life Technologies and Expression Analysis (LTEA) Assay for ABC Transporter (ABCB11) using HepaRG (AID 2283463); settings: mRNA level, 48 h; actives raise or lower the signal
Summary of the method: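 ABCB11 transcript levels quantified by TaqMan qRT-PCR against three housekeeping genes after 48 h chemical exposure of HepaRG cultures. Concentrations up to 100 uM in half-log steps, 0.5% DMSO vehicle; both induction and suppression scored.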

[5] = read-out: ABC Transporter (ABCC2), ABCC2 (gene 1244); assay: LTEA_HepaRG_ABCC2: Life Technologies and Expression Analysis (LTEA) Assay for ABC Transporter (ABCC2) using HepaRG (AID 2283464); settings: mRNA level, 48 h; actives raise or lower the signal
Summary of the method: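 Endpoint is ABCC2 transcript level from qRT-PCR, normalized to three housekeeping genes and fitted bidirectionally relative to DMSO. Human HepaRG cells received test chemical for 48 h at up to 100 uM (8 points, half-log steps, 0.5% DMSO), duplicate wells.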

[6] = read-out: Broad substrate specificity ATP-binding cassette transporter ABCG2 (Homo sapiens) (UniProt Q9UNQ0); assay: LTEA_HepaRG_ABCG2: Life Technologies and Expression Analysis (LTEA) Assay for ABC Transporter (ABCG2) using HepaRG (AID 2283465); settings: mRNA level, 48 h; actives raise or lower the signal
Summary of the method: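 ABCG2 transcript was quantified by TaqMan qRT-PCR against three housekeeping genes in HepaRG cells. Cells were treated in duplicate for 48 h across an 8-point half-log series up to 100 uM, with 0.5% DMSO vehicle. Gain or loss versus DMSO was fit.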

[7] = read-out: ATP-citrate lyase (ACLY), ACLY (gene 47); assay: LTEA_HepaRG_ACLY: Life Technologies and Expression Analysis (LTEA) Assay for ATP-citrate lyase (ACLY) using HepaRG (AID 2283466); settings: mRNA level, 48 h; actives raise or lower the signal
Summary of the method: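 ACLY mRNA quantified by qRT-PCR on Fluidigm arrays against three housekeeping genes, after 48 h chemical treatment of HepaRG cells (top concentration 100 uM, half-log steps, 0.5% DMSO vehicle). Up- or down-regulation fitted relative to DMSO.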

[8] = read-out: Peroxisomal acyl-coenzyme A oxidase 1 (ACOX1) gene, ACOX1 (gene 51); assay: LTEA_HepaRG_ACOX1: Life Technologies and Expression Analysis (LTEA) Assay for Peroxisomal acyl-coenzyme A oxidase 1 (ACOX1) gene using HepaRG (AID 2283467); settings: mRNA level, 48 h; actives raise or lower the signal
Summary of the method: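 ACOX1 transcript levels were quantified by TaqMan qRT-PCR against three housekeeping genes after 48 h chemical exposure of differentiated human HepaRG cells. Exposure used eight half-log steps topping at 100 uM, 0.5% DMSO vehicle, in duplicate. Bidirectional curve fits were made relative to DMSO.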

[9] = read-out: Bcl-2 (BAD) gene, BAD (gene 572); assay: LTEA_HepaRG_BAD: Life Technologies and Expression Analysis (LTEA) Assay for Bcl-2 (BAD) gene using HepaRG (AID 2283469); settings: mRNA level, 48 h; actives raise or lower the signal
Summary of the method: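 Read-out: qRT-PCR of BAD mRNA, normalized to three housekeeping genes. Human HepaRG cultures got 48 h chemical exposure in 0.5% DMSO, duplicate eight-point half-log series topping at 100 uM. Gain or loss of signal fitted versus DMSO vehicle.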

[10] = CEETOX_H295R_TESTO: CeeTox H295R High-throughput Steroidogenesis Assay for Testosterone (TESTO) (AID 2283457); settings: actives raise or lower the signal;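 for AC50: cells exposed to chemicals for 48 h before medium collection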
Summary of the method: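 Testosterone secreted into the medium over 48 h by H295R cells (maximum passage 10) was quantified by LC-MS/MS after MTBE extraction. Fitted in both directions against DMSO, with concentrations diluted until MTT viability was ≥70%.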

Measured: AC50

Sequence of Broad substrate specificity ATP-binding cassette transporter ABCG2 (Homo sapiens) (Q9UNQ0 whole entry, looked up): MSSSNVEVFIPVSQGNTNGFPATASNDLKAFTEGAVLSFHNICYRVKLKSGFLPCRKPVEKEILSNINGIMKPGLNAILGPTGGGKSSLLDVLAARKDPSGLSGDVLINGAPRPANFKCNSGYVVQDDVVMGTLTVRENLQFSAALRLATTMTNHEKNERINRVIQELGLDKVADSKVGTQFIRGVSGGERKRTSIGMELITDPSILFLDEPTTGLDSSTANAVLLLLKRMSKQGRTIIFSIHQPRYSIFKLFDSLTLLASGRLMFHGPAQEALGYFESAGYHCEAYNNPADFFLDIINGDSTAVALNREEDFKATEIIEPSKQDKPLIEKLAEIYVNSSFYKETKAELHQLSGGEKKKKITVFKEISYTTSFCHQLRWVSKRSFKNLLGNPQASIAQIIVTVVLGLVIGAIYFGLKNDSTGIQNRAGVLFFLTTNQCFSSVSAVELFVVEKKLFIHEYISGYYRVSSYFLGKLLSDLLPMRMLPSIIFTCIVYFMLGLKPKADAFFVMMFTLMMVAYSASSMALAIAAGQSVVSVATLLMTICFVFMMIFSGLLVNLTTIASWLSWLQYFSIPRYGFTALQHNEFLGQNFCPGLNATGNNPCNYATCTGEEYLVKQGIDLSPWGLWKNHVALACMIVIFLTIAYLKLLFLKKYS

CCCCC(CC)C(=O)O (configuration not stated)
not listed: [10]
inactive: all other assays above

CS(=O)(=O)c1ccc([C@@H](CC2CCCC2)C(=O)Nc2cnccn2)cc1Cl
active: [6] 12.8 µM
not listed: [2] | [4] | [10]
inactive: all other assays above

CCC(C)c1ccccc1O (configuration not stated)
not listed: [7] | [10]
inactive: all other assays above

CC(C)(c1ccc(Oc2ccc(N)cc2)cc1)c1ccc(Oc2ccc(N)cc2)cc1
active: [10] 0.334 µM

Oc1cc2ccccc2cc1O
inactive: [10]

O=C(NCc1ncc(C(F)(F)F)cc1Cl)c1c(Cl)cccc1Cl
inactive: [10]

O=C1NS(=O)(=O)c2ccccc21
not listed: [10]
inactive: all other assays above

Cc1[nH]nc2c1N=C(c1ccccc1Cl)c1cc([N+](=O)[O-])ccc1N2
active: [1] 12.6 µM | [2] 0.742 µM | [3] 4.57 µM | [4] 8.72 µM | [5] 31.9 µM | [8] 20.1 µM
inactive: [6] | [7] | [9]

CN(C)CCOC(c1ccccc1)c1ccccc1
active: [7] 81.6 µM
not listed: [10]
inactive: all other assays above

CC(C)CCOCCC(C)C
inactive: [10]

CCCCC=O
not listed: [10]
inactive: all other assays above

CN(Cc1cnc2nc(N)nc(N)c2n1)c1ccc(C(=O)N[C@@H](CCC(=O)O)C(=O)O)cc1
active: [4] 0.206 µM
not listed: [8] | [10]
inactive: all other assays above

CCCCCCCCCCCCCCC
not listed: [10]
inactive: all other assays above

COc1cc([N+](=O)[O-])ccc1N
inactive: [10]

Cc1cccc2c1ccc1ccccc12
inactive: [10]

O=C(CCCN1CCC(O)(c2ccc(Cl)cc2)CC1)c1ccc(F)cc1
inactive: [1] | [3] | [6] | [9]
active: [2] 85.6 µM | [4] 80.1 µM | [5] 80.7 µM | [7] 32 µM | [8] 67 µM

O=C(c1ccccc1)c1ccccc1
not listed: [10]
inactive: all other assays above

CC(=O)Nc1ccc(O)cc1
not listed: [10]
inactive: all other assays above

c1cc[nH]c1
inactive: [10]

CCCCCCCCCCCCOS(=O)(=O)O
active: [2] 77.2 µM | [5] 86.2 µM
not listed: [4] | [10]
inactive: all other assays above

CCCCc1oc2ccccc2c1C(=O)c1cc(I)c(OCCN(CC)CC)c(I)c1
active: [3] 59.6 µM | [4] 52.1 µM | [5] 68.8 µM | [6] 61 µM | [7] 59.4 µM
inactive: [1] | [2] | [8] | [9]

N=C(N)c1ccc(OCCCCCOc2ccc(C(=N)N)cc2)cc1
active: [2] 4.87 µM | [3] 7.1 µM | [4] 4.37 µM | [5] 25.6 µM | [6] 2.79 µM | [7] 35.9 µM | [8] 29 µM
inactive: [1] | [9]

OCC(CO)(CBr)CBr
not listed: [10]
inactive: all other assays above

CCCCCc1ccc(O)cc1
active: [10] 50 µM
